Source: PubChem BioAssay AID1159580 (chemical genetic matrix, 2015)
Where “and” joins values, the source holds several entries; their conditions need not be identical. Identical values can stand only once. Among all 5,500 compounds or so, about 2,000 (36%) were called active. Not shown: some 18% with an inconclusive outcome. No stated cut-off is given here; in the data, active means normalized growth mostly below about 0.91 (no sharp cut-off); inconclusive means no clear call, values can overlap the other calls; inactive means mostly above about 0.92. Some of the results follow.

Test: chemical genetic growth profiling, strain panel (AID 1159580);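 further: tested at 20 µM; growth read once vehicle control cultures reached saturation at 30 °C; 1 = growth at the plate median or of vehicle wells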
Conditions: S. cerevisiae deletion strains, growth OD

Measured: normalized growth

Nc1ccc(C(=O)Oc2ccccc2)c(O)c1
0.9 (active) and 0.937 (inactive): locus YHR030C, strain SLT2, stronger effect = lower value
active: locus YCL029C, strain bik1, stronger effect = lower value 0.883 | locus YCR088W, strain abp1, stronger effect = lower value 0.921 | locus YDL074C, strain BRE1, stronger effect = lower value 0.67 | locus YDL134C, strain PPH21, stronger effect = lower value 0.837 | locus YDL192W, strain arf1, stronger effect = lower value 0.807 | locus YDR101C, strain arx1, stronger effect = lower value 0.864 | locus YDR137W, strain rgp1, stronger effect = lower value 0.545 | locus YDR159W, strain sac3, stronger effect = lower value 0.862 | locus YDR162C, strain NBP2, stronger effect = lower value 0.567 | locus YDR318W, strain mcm21, stronger effect = lower value 0.765 | locus YDR388W, stronger effect = lower value 0.884 | locus YDR502C, strain sam2, stronger effect = lower value 0.767 | locus YER110C, stronger effect = lower value 0.86 | locus YER155C, strain BEM2 (second series), stronger effect = lower value 0.533 | locus YER167W, strain BCK2, stronger effect = lower value 0.759 | locus YGL078C, strain dbp3, stronger effect = lower value 0.893 | locus YGL086W, strain mad1, stronger effect = lower value 0.801 | locus YGL173C, strain kem1, stronger effect = lower value 0.899 | locus YGL240W, strain doc1, stronger effect = lower value 0.864 | locus YGL248W, strain PDE1, stronger effect = lower value 0.864 | locus YGR135W, strain pre9, stronger effect = lower value 0.676 | locus YGR252W, strain gcn5, stronger effect = lower value 0.589 | locus YHR079C, strain IRE1 (second series), stronger effect = lower value 0.864 | locus YHR129C, strain ARP1, stronger effect = lower value 0.88 | locus YHR200W, strain rpn10, stronger effect = lower value 0.913 | locus YIL066C, strain RNR3, stronger effect = lower value 0.741 | locus YIL125W, strain kgd1, stronger effect = lower value 0.922 | locus YIR030C, strain dcg1, stronger effect = lower value 0.867 | locus YJL168C, strain set2, stronger effect = lower value 0.921 | locus YJR075W, strain HOC1, stronger effect = lower value 0.84 | locus YKL068W, stronger effect = lower value 0.93 | locus YKL085W, strain MDH1 (second series), stronger effect = lower value 0.914 | locus YKL085W, strain MDH1, stronger effect = lower value 0.914 | locus YKR001C, strain vps1, stronger effect = lower value 0.672 | locus YKR026C, strain gcn3, stronger effect = lower value 0.896 | locus YLR039C, strain RIC1, stronger effect = lower value 0.346 | locus YLR102C, strain apc9, stronger effect = lower value 0.917 | locus YLR262C, strain YPT6 (second series), stronger effect = lower value 0.558 | locus YLR262C, strain YPT6, stronger effect = lower value 0.352 | locus YLR268W, strain sec22, stronger effect = lower value 0.861 | locus YLR320W, strain mms22, stronger effect = lower value 0.797 | locus YLR330W, strain CHS5, stronger effect = lower value 0.876 | locus YLR342W, strain FKS1 (second series), stronger effect = lower value 0.662 | locus YLR371W, strain rom2, stronger effect = lower value 0.77 | locus YLR418C, strain cdc73, stronger effect = lower value 0.453 | locus YML032C, strain rad52, stronger effect = lower value 0.774 | locus YML120C, strain ndi1, stronger effect = lower value 0.904 | locus YML124C, strain tub3, stronger effect = lower value 0.904 | locus YMR078C, strain ctf18, stronger effect = lower value 0.861 | locus YMR205C, strain PFK2, stronger effect = lower value 0.861 | locus YMR223W, strain ubp8, stronger effect = lower value 0.825 | locus YMR307W, strain GAS1, stronger effect = lower value 0.402 | locus YNL071W, strain lat1, stronger effect = lower value 0.786 | locus YNL233W, strain BNI4, stronger effect = lower value 0.788 | locus YNL271C, strain bni1, stronger effect = lower value 0.918 | locus YNL298W, strain CLA4, stronger effect = lower value 0.908 | locus YNL307C, strain MCK1, stronger effect = lower value 0.323 | locus YNR052C, strain pop2, stronger effect = lower value 0.883 | locus YOL147C, strain pex11, stronger effect = lower value 0.767 | locus YOR136W, strain idh2, stronger effect = lower value 0.919 | locus YOR144C, strain elg1, stronger effect = lower value 0.888 | locus YOR184W, strain ser1, stronger effect = lower value 0.504 | locus YOR270C, strain vph1, stronger effect = lower value 0.732 | locus YOR316C, strain cot1, stronger effect = lower value 0.918 | locus YPR119W, strain clb2, stronger effect = lower value 0.91 | locus YPR141C, strain kar3, stronger effect = lower value 0.896 | locus YPR163C, strain tif3, stronger effect = lower value 0.71 | locus YPR167C, strain met16, stronger effect = lower value 0.885 | strain wtn01, stronger effect = lower value 0.751
0.651 (active) and 0.94 (inactive): locus YJL095W, strain BCK1, stronger effect = lower value
inactive: locus YAL021C, strain ccr4, stronger effect = lower value 0.967 | locus YAL026C, strain drs2, stronger effect = lower value 0.915 | locus YAL030W, strain snc1, stronger effect = lower value 0.935 | locus YBL061C, strain skt5, stronger effect = lower value 0.932 | locus YBR009C, strain hhf1, stronger effect = lower value 0.934 | locus YBR021W, strain FUR4, stronger effect = lower value 0.981 | locus YBR023C, strain chs3, stronger effect = lower value 0.925 | locus YBR171W, strain sec66, stronger effect = lower value 0.937 | locus YBR229C, strain ROT2, stronger effect = lower value 0.948 | locus YBR231C, strain swc5, stronger effect = lower value 0.954 | locus YBR279W, strain paf1, stronger effect = lower value 0.957 | locus YCL011C, strain gbp2, stronger effect = lower value 0.929 | locus YCL016C, strain dcc1, stronger effect = lower value 0.942 | locus YCL061C, strain MRC1, stronger effect = lower value 0.951 | locus YCL069W, strain vba3, stronger effect = lower value 0.95 | locus YDL005C, strain med2, stronger effect = lower value 0.971 | locus YDL035C, strain GPR1, stronger effect = lower value 0.867 | locus YDL040C, strain nat1, stronger effect = lower value 0.938 | locus YDL101C, strain DUN1, stronger effect = lower value 0.906 | locus YDL185W, strain tfp1, stronger effect = lower value 0.966 | locus YDR001C, strain nth1, stronger effect = lower value 0.936 | locus YDR069C, strain doa4, stronger effect = lower value 0.948 | locus YDR150W, strain NUM1, stronger effect = lower value 0.957 | locus YDR195W, strain ref2 1.04 | locus YDR297W, strain sur2, stronger effect = lower value 0.932 | locus YDR334W, strain swr1, stronger effect = lower value 0.944 | locus YDR335W, strain msn5, stronger effect = lower value 0.941 | locus YDR392W, strain spt3, stronger effect = lower value 0.81 | locus YEL003W, strain gim4, stronger effect = lower value 0.933 | locus YEL037C, strain rad23, stronger effect = lower value 0.946 | locus YEL061C, strain CIN8 (second series), stronger effect = lower value 0.916 | locus YEL061C, strain CIN8, stronger effect = lower value 0.938 | locus YER015W, strain faa2, stronger effect = lower value 0.944 | locus YER016W, strain bim1, stronger effect = lower value 0.941 | locus YER111C, strain swi4, stronger effect = lower value 0.938 | locus YER155C, strain BEM2, stronger effect = lower value 0.947 | locus YFR010W, strain ubp6, stronger effect = lower value 0.95 | locus YGL167C, strain pmr1, stronger effect = lower value 0.942 | locus YGL227W, strain vid30, stronger effect = lower value 0.927 | locus YGL253W, strain hxk2, stronger effect = lower value 0.967 | locus YHR013C, strain ard1, stronger effect = lower value 0.907 | locus YHR027C, strain rpn1, stronger effect = lower value 0.945 | locus YHR079C, strain IRE1, stronger effect = lower value 0.929 | locus YHR094C, strain hxt1, stronger effect = lower value 0.926 | locus YHR142W, strain chs7, stronger effect = lower value 0.894 | locus YIL073C, strain SPO22, stronger effect = lower value 0.764 | locus YJL092W, strain hpr5, stronger effect = lower value 0.943 | locus YJL095W, strain BCK1 (second series), stronger effect = lower value 0.936 | locus YJL115W, strain asf1, stronger effect = lower value 0.936 | locus YJL129C, strain trk1, stronger effect = lower value 0.892 | locus YJL134W, strain LCB3, stronger effect = lower value 0.955 | locus YJL154C, strain vps35, stronger effect = lower value 0.941 | locus YJL164C, strain tpk1, stronger effect = lower value 0.919 | locus YJL166W, strain qcr8, stronger effect = lower value 0.935 | locus YJL187C, strain SWE1 (second series), stronger effect = lower value 0.876 | locus YJL187C, strain SWE1, stronger effect = lower value 0.944 | locus YJR043C, strain POL32, stronger effect = lower value 0.932 | locus YJR066W, strain TOR1, stronger effect = lower value 0.893 | locus YKL009W, strain mrt4, stronger effect = lower value 0.894 | locus YKL160W, strain elf1, stronger effect = lower value 0.942 | locus YKL190W, strain CNB1, stronger effect = lower value 0.939 | locus YKR091W, strain srl3, stronger effect = lower value 0.948 | locus YLL001W, strain dnm1, stronger effect = lower value 0.951 | locus YLL026W, stronger effect = lower value 0.943 | locus YLL041C, strain sdh2, stronger effect = lower value 0.929 | locus YLR027C, strain aat2, stronger effect = lower value 0.927 | locus YLR058C, strain SHM2, stronger effect = lower value 0.909 | locus YLR113W, strain HOG1, stronger effect = lower value 0.862 | locus YLR221C, strain rsa3, stronger effect = lower value 0.932 | locus YLR258W, strain gsy2, stronger effect = lower value 0.948 | locus YLR342W, strain FKS1, stronger effect = lower value 0.915 | locus YLR357W, strain rsc2, stronger effect = lower value 0.919 | locus YLR370C, strain arc18, stronger effect = lower value 0.927 | locus YLR384C, strain iki3, stronger effect = lower value 0.962 | locus YML016C, strain PPZ1, stronger effect = lower value 0.924 | locus YMR058W, strain fet3, stronger effect = lower value 0.929 | locus YMR125W, strain sto1, stronger effect = lower value 0.942 | locus YMR129W, stronger effect = lower value 0.946 | locus YMR231W, strain pep5, stronger effect = lower value 0.983 | locus YNL067W, strain RPL9B, stronger effect = lower value 0.867 | locus YNL128W, strain TEP1, stronger effect = lower value 0.905 | locus YNL153C, strain GIM3, stronger effect = lower value 0.905 | locus YNL183C, strain NPR1, stronger effect = lower value 0.859 | locus YNL209W, strain ssb2, stronger effect = lower value 0.955 | locus YNL248C, strain rpa49, stronger effect = lower value 0.923 | locus YNL250W, strain rad50, stronger effect = lower value 0.95 | locus YNL322C, strain KRE1 (second series), stronger effect = lower value 0.942 | locus YNR049C, strain mso1, stronger effect = lower value 0.933 | locus YOL012C, strain htz1 1.98 | locus YOR001W, strain rrp6, stronger effect = lower value 0.92 | locus YOR061W, strain CKA2, stronger effect = lower value 0.928 | locus YOR069W, strain VPS5, stronger effect = lower value 0.95 | locus YOR070C, strain gyp1, stronger effect = lower value 0.937 | locus YOR080W, strain dia2, stronger effect = lower value 0.961 | locus YOR083W, strain WHI5, stronger effect = lower value 0.93 | locus YOR106W, strain vam3, stronger effect = lower value 0.878 | locus YOR231W, strain MKK1, stronger effect = lower value 0.923 | locus YOR265W, strain rbl2, stronger effect = lower value 0.931 | locus YOR290C, strain snf2, stronger effect = lower value 0.885 | locus YPL051W, strain arl3, stronger effect = lower value 0.938 | locus YPL078C, strain atp4, stronger effect = lower value 0.929 | locus YPL106C, strain sse1, stronger effect = lower value 0.965 | locus YPL240C, strain hsp82, stronger effect = lower value 0.953 | locus YPL256C, strain CLN2, stronger effect = lower value 0.904
